Bioassay records deposited in PubChem BioAssay by several laboratories.
Only some compounds are listed: those with a hit (about 0.78% of all), similar ones and a draw of the others.
PriA SSB inh – blocks PriA binding to SSB C-terminal tail | AlphaScreen SSBct-PriA binding, biotinylated peptide | inhibition, % at 33 µM | hit rate 0.6% among 430,000 | AID 1272365; in the data active = inhibition mostly above about 37%, no sharp cut-off; inactive = mostly below about 20%;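 also: plate controls were negative control peptide for no effect and reference peptide for full effect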
BJeLR lethal – kills HRASV12-expressing BJeLR cells; inhibition, % (no concentration beside the values); BJeLR (HRASV12) viability, CellTiter-Glo ATP luminescence, 48 h; hit rate 0.17% among 300,000; in the data active = inhibition above about 50%
SARS 3CLpro inh – SARS-CoV 3CLpro protease inhibition. recombinant SARS-CoV 3CLpro, quenched FRET peptide cleavage. inhibition, % at 6 µM. hit rate 0.14% among 290,000; in the data active = inhibition above about 12%
The depositor's hits bear a star; i = inactive; / = no result shown; + = active, no number; ! = repeats disagree.

SMILES	PriA SSB inh	BJeLR lethal	SARS 3CLpro inh
NC(=S)NN=C(c1ccccc1)c1ccccc1	11	-4	3
Cc1ccc(C[n+]2ccccc2)cc1	-8	12	/
Cc1cc(NC(=O)C(=O)NCCc2ccoc2)no1	-14	/	/
CN(C)c1ccc(NS(=O)(=O)c2cc(Cl)ccc2Cl)cc1	35	-19	5
Oc1ccc(COC2CCCCC2)c2cccnc12	108*	/	/
COc1cccc(N2CCN(S(=O)(=O)c3ccc(-c4coc(C)n4)cc3)CC2)c1	-3	-15	7
COc1ccc(-c2nc3c(s2)CN(S(C)(=O)=O)CC3)cc1OC	17	-6	-2
CCCCC(=O)NC(c1ccc(N(CC)CC)cc1)c1ccc2cccnc2c1O (stereo unspecified)	-3	48	-6
CN(C)S(=O)(=O)c1ccc(NC(=O)c2cc(-c3cccs3)nc3ccccc23)cc1	-5	1	2
CCCCOc1ccc(C(=O)Nc2ccc(-c3ccc(NC(=O)c4ccc(OCCCC)cc4)c(C)c3)cc2C)cc1	0	/	/
O=[N+]([O-])c1ccc(/C=N/Nc2ccnc3cc(Cl)ccc23)o1	/	5	-5
CCCN1C(=O)C(C)(C)COc2ccc(NS(=O)(=O)c3ccc(Br)cc3)cc21	6	/	/
N#CSCc1ccc(O)c2ncccc12	111*	/	/
O=[N+]([O-])c1cc2c(cc1C=Nc1ccccc1)OCO2	19	14	-5
CCOc1cc(C(=O)Nc2ccccc2-c2nc3ccccc3s2)cc(OCC)c1OCC	-21	/	/
COC(=O)c1c(NC(=O)c2ccc(S(C)(=O)=O)cc2)sc2c1CCCC2	-15	/	/
COc1ccc(-c2cnc(SCC(=O)Nc3ccccc3)n2-c2ccccc2C)cc1	44*	/	/
Cc1c(C)n2c3c(=O)[nH]c(=O)n(C)c3nc2n1CCN1CCN(c2cccc(Cl)c2)CC1	-6	/	/
O=C(CSc1n[nH]c(-c2ccccn2)n1)Nc1ccc(Cl)cc1	-24	8	-4
Oc1cc(Cl)cc2cccnc12	84*	/	/
CCSc1nnc(NC(=O)c2cnccn2)s1	-6	-12	/
Cc1ccc(NC(=O)CC(NCCC2=CCCCC2)C(=O)O)c(C)c1 (stereo unspecified)	-14	/	/
COc1ccc(S(=O)(=O)Nc2ccc3c(c2)CC(=O)N3C)cc1F	9	/	/
COc1cc(OC)c(OC)cc1CCC(C)NCCC(c1ccccc1)c1ccccc1 (stereo unspecified)	42*	-3	-2
Oc1cc(F)cc2cccnc12	51	/	/
SMILES	PriA SSB inh	BJeLR lethal	SARS 3CLpro inh
Cc1c(C(=O)O)oc2c1ccc1ccccc12	-13	1	3
CCOC(=O)c1nc(Nc2ccc(Nc3ccccc3)cc2)c2ccccc2n1	47*	6	0
O=C(NCc1cc(-c2ccccc2)on1)c1ccco1	-13	/	/
CCOC(=O)c1oc2nc(C)c3c(c2c1N)CC(C)(C)OC3	0	3	3
O=C1N(c2ccc(Br)cc2)C2CS(=O)(=O)CC2N1c1ccccc1Cl (stereo unspecified)	-8	/	/
O=[N+]([O-])c1ccc(C=NNc2ccnc3cc(Cl)ccc23)o1	59*	/	/
COC(=O)c1ccc2c(c1)C(=O)/C(=C/c1cn(-c3ccccc3)nc1-c1ccc3c(c1)OCCO3)O2	6	/	/
O=C(/C=C/c1cccs1)Nc1ccc(Br)cn1	-20	53*	1
Cc1ccc(-c2ccccc2[C@@H]2C[C@H]3CN(C)C(=O)[C@]34CCCN24)o1	-12	-4	-1
O=C(NC[C@H]1CCCN1c1nc2ccccc2o1)c1ccc(-n2cccc2)cc1	29*	/	/
O=c1oc2c(Cl)cc(Cl)cc2cc1-c1nnc(-c2cccc(F)c2)o1	-10	/	/
COc1ccc(-c2nc(C#N)c(N3CCC(C)CC3)o2)cc1	20	-1	-5
CCOC(=O)c1sc(NC(=O)Nc2ccc(Cl)c(Cl)c2)cc1C	-10	/	/
O=C(COc1ccc(F)cc1)Nc1nnc(S(=O)(=O)N2CCCC2)s1	-25	5	3
C=C1C(=O)O[C@@H]2C[C@@H](C)[C@@H]3C=CC(=O)[C@@]3(C)[C@@H](OC(=O)CC(=O)O[C@H]3[C@@H]4C(=C)C(=O)O[C@@H]4C[C@@H](C)[C@@H]4C=CC(=O)[C@]43C)[C@H]12	-4	94*	/
c1ccc(-c2nnsc2-c2ccccc2)cc1	-27	-3	-3
O=C(CC(NCc1ccccn1)C(=O)O)Nc1ccccc1Cl (stereo unspecified)	97*	5	3
CN(C)CCCN(C(=O)c1ccc(S(=O)(=O)N2CCc3ccccc32)cc1)c1nc2ccc(Cl)cc2s1	-2	-12	0
CCCN1CCCc2cc(CCNC(=O)CCc3ccc(OC)cc3)ccc21	66*	/	/
CN(C)[C@@H](CNC(=O)COc1ccc(Cl)cc1)c1cccs1	1	/	/
CCOc1ccc(N/C=C/C(=O)c2ccc(C)cc2)c([N+](=O)[O-])c1	/	-4	-1
O=C(COn1nnc2ccc(S(=O)(=O)N3CCOCC3)cc21)Nc1c(F)c(F)c(F)c(F)c1F	-3	-3	2
CSc1ccccc1C(=O)NCCn1ccnc1-c1ncccn1	97*	/	/
CCOC(=O)c1sc(NC(=O)c2cccc(C)c2)nc1-c1ccccc1	-10	/	/
O=Cc1cnc(-c2ccccn2)nc1	106*	/	/
SMILES	PriA SSB inh	BJeLR lethal	SARS 3CLpro inh
COC(=O)C(C)Oc1ccc2c(c1)O/C(=C\c1cc(Br)cc3c1OCOC3)C2=O (stereo unspecified)	-2	/	/
NNC(=O)c1[nH]c2ccc(Br)cc2c1-c1ccccc1	2	1	3
CCCN1CCCc2cc(CCNC(=O)c3cccc(OC)c3)ccc21	61*	/	/
COC(=O)C1=C(C(=O)OC)SC2(S1)C(C(=O)OC)=C(C(=O)OC)SC1=C2c2cc(C)cc(C)c2NC1(C)C	10	9	9
O=C(Nc1nc(-c2ccccn2)cs1)C1=COCCO1	106*	/	/
CCOC(=O)c1cnc(-n2[nH]c(C)cc2=O)[nH]c1=O	93*	0	1
O=C(/C=C/c1ccc(-c2ccccc2Br)o1)c1cccs1	3	/	/
C=CCn1c(Cc2csc(N)n2)nnc1SCC(=O)Nc1ccccc1C(F)(F)F	74*	-10	-6
Cn1c(C2CCCN(S(C)(=O)=O)C2)nn(Cc2cccc(Cl)c2)c1=O (stereo unspecified)	3	/	/
CCCN1CCCc2cc(CCNS(=O)(=O)c3ccc(Cl)s3)ccc21	+!	/	/
COc1ccc(N2CC(C(=O)N3CCC(Oc4ccc(C)nn4)C3)CC2=O)cc1 (stereo unspecified)	-8	/	/
CCS(=O)(=O)N1CCCc2cc(NC(=O)c3ccc(-c4ccsc4)cc3)ccc21	2	/	/
Cc1ccc(C23CC4CC(CC(Br)(C4)C2)C3)cc1[N+](=O)[O-]	-9	/	/
COc1ccc(OCC(=O)Nc2ccc(NC(=O)c3cccs3)c(OC)c2)cc1	-4	-6	3
CCC(C)(C)NC(=O)C(c1cccn1C)N(C(=O)Cn1nnc2ccccc21)c1ccc(F)cc1 (stereo unspecified)	-9	6	-1
O=C(COC(=O)Cc1ccccc1)Nc1nnc(-c2ccccc2)o1	-3	1	/
CCOC(=O)c1sc(NC(=O)c2ccc(S(=O)(=O)N3CCc4ccccc43)cc2)c(C(=O)OCC)c1C	-19	/	/
CN(C)CCCN(C(=O)Cc1ccccc1)c1nc2cc3c(cc2s1)OCO3	-7	/	/
NC(=O)CSc1cccc2cccnc12	64*	/	/
